In PubChem BioAssay (EPA / NIEHS) one finds outcome and AC50 data, which are given here for seven molecules.

SMILES strings stand for the structures. Records with an inconclusive call do not appear. Activity calls are given as the source filed them. The calls were made as follows, unless noted: active = hit-call score of the fitted dose curve at least 0.9, where 1 is the maximum; inconclusive = response in the unintended direction; inactive = score below 0.9.

Read-out in experiment [1]: UDP glucuronosyltransferase (UGT1A1), UGT1A1 (gene 54658)
The experiment is described as follows: LTEA_HepaRG_UGT1A1: Life Technologies and Expression Analysis (LTEA) Assay for UDP glucuronosyltransferase (UGT1A1) using HepaRG (AID 2283538; active = hit-call score of the fitted dose curve at least 0.9, where 1 is the maximum; inactive = score below 0.9). Particulars: mRNA level, 48 h; actives raise or lower the signal. The gist of the method: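 Readout is UGT1A1 transcript level by qRT-PCR, normalized to three housekeeping genes, after 48 h chemical treatment of HepaRG cells. Concentrations ran from 100 uM down in half-log steps with 0.5% DMSO, and gain or loss relative to DMSO was fitted.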

Read-out in experiment [2]: UDP glucuronosyltransferase (UGT1A6), UGT1A6 (gene 54578)
The experiment is described as follows: LTEA_HepaRG_UGT1A6: Life Technologies and Expression Analysis (LTEA) Assay for UDP glucuronosyltransferase (UGT1A6) using HepaRG (AID 2283539; active = hit-call score of the fitted dose curve at least 0.9, where 1 is the maximum; inactive = score below 0.9). The following applies: mRNA level, 48 h; actives raise or lower the signal. The method, boiled down:
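Endpoint is UGT1A6 transcript induction or loss in a human liver cell line, quantified by TaqMan qRT-PCR 48 h after dosing. Concentrations ran from 100 uM downward in half-log steps in 0.5% DMSO; activity was fitted in both directions versus vehicle.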

Read-out in experiment [3]: X-box binding protein 1 (XBP1), XBP1 (gene 7494)
The experiment is described as follows: LTEA_HepaRG_XBP1: Life Technologies and Expression Analysis (LTEA) Assay for X-box binding protein 1 (XBP1) using HepaRG (AID 2283540; active = hit-call score of the fitted dose curve at least 0.9, where 1 is the maximum; inactive = score below 0.9). The following applies: mRNA level, 48 h; actives raise or lower the signal. The gist of the method:
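Human HepaRG monolayers receive test chemical for 48 h across an eight-point half-log series starting at 100 uM. XBP1 mRNA gain or loss is scored against DMSO by qRT-PCR.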

Experiment [4] in a line: LTEA_HepaRG_LDH_cytotoxicity: Cytotoxicity Assessment in the Life Technologies and Expression Analysis (LTEA) Assay (AID 2283563).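 As to AC50: LDH activity released into spent culture medium as a marker of cell death.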 The gist of the method: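 Human HepaRG hepatic cells are treated with test chemicals for 48 h at up to 100 uM in 0.5% DMSO. Cytotoxicity is scored from medium LDH against the vehicle control.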
Experiment [5] can be described thus: ATG_XTT_Cytotoxicity: Cytotoxicity Assessment in the Attagene TRANS-FACTORIAL HepG2 Assay (AID 2283584).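 As to AC50: XTT signal for cell number as viability in transfected HepG2 cells; cells exposed to compound for 24 h before reading; active means loss of viability signal versus DMSO baseline.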 The gist of the method:
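Transfect HepG2 with GAL4-UAS reporter units, dose compound, incubate 24 h, then measure viable cell number by XTT. Fit concentration response against DMSO baseline.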

The nature of experiment [6]: TOX21_p53_BLA_p2_viability: Viability Assessment in the Tox21 HCT-116 p53 Agonism Beta-lactamase Assay, Phase 2 (AID 2283591).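 Also: actives lower the ATP signal meaning cytotoxicity.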 The gist of the method:
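Cytotoxicity readout: CellTiter-Glo ATP luminescence, 30 min at room temperature, after the beta-lactamase read. Cells were HCT116 exposed 16 h at 37C to compounds pin-transferred at 217-fold dilution from DMSO stocks.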

Experiment [7] can be described thus: TOX21_p53_BLA_p3_viability: Viability Assessment in the Tox21 HCT-116 p53 Agonism Beta-lactamase Assay, Phase 3 (AID 2283593).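 Also: cells exposed to compound for 16 h before reading.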 The method, boiled down:
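Cellular ATP was quantified by CellTiter-Glo luminescence, read after 30 min at room temperature. Beforehand, HCT116 cells (4000/well) received compound 5 h post-seeding, 217-fold diluted from DMSO, then incubated 16 h at 37C.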

The target in experiment [8] is Cellular tumor antigen p53 (Homo sapiens) (UniProt P04637). Kind of experiment: TOX21_p53_BLA_p3_ratio: Tox21 HCT-116 p53 Agonism Beta-lactamase Assay, Ratio, Phase 3 (AID 2283596). The method, boiled down: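 HCT116 p53-bla cells (4000/well) given compound in DMSO (217-fold dilution) after 5 h, incubated 16 h at 37C. CCF4-AM substrate 2 h at room temperature; 460/530 nm emission ratio, gain fitted against DMSO.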
Sequence of Cellular tumor antigen p53 (Homo sapiens) (P04637 whole entry, looked up): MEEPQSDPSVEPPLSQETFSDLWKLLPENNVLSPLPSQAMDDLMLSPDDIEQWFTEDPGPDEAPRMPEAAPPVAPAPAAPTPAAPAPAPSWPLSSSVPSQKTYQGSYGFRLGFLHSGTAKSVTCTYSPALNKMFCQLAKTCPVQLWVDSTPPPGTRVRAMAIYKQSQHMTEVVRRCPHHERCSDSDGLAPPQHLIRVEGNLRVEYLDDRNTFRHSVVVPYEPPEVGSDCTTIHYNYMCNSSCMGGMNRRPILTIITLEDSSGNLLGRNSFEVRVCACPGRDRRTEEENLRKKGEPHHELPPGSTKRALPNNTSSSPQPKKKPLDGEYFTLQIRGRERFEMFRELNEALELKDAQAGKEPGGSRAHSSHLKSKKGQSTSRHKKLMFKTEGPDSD

Experiment [9] in a line: TOX21_p53_BLA_p5_viability: Viability Assessment in the Tox21 HCT-116 p53 Agonism Beta-lactamase Assay, Phase 5 (AID 2283600). The gist of the method: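 Counter-readout for cytotoxicity: ATP-dependent luminescence from CellTiter-Glo, read in the beta-lactamase wells after 30 min at RT, following a 16 h compound exposure at 37C.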
Experiment [10] can be described thus: Tanguay_ZF_120hpf_MORT_legacy: (Legacy) Oregon State University Tanguay Lab 120 Hour Post-fertilization zebrafish Assay for Mortality (AID 2283633).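 As to AC50: fitted as increase in binary mortality versus DMSO negative control.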 The gist of the method: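 Mortality endpoint from a multiplexed whole-embryo zebrafish screen. Dechorionated wild-type embryos received compound at 6 hpf and remained under static exposure at 28C until 120 hpf, with death noted as a present/absent call.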

Experiment [11] is described as follows: Tanguay_ZF_120hpf_EYE_legacy: (Legacy) Oregon State University Tanguay Lab 120 Hour Post-fertilization zebrafish Assay for Eye Malformation (AID 2283636). The gist of the method:
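Read-out is binary presence or absence of eye malformation, scored by brightfield microscopy at 120 hpf. Single larvae were exposed from 6 hpf in embryo medium containing 0.64% DMSO, with DMSO as baseline.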

The nature of experiment [12]: Tanguay_ZF_120hpf_SNOU_legacy: (Legacy) Oregon State University Tanguay Lab 120 Hour Post-fertilization zebrafish Assay for Snout Malformation (AID 2283637). The gist of the method:
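Snout malformation read as a yes/no call on brightfield images of 120 hpf larvae (Tropical 5D strain). Static exposure began at 6 hpf on dechorionated embryos in 0.64% DMSO, with gain of signal analysed versus DMSO controls.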

The nature of experiment [13]: Tanguay_ZF_120hpf_JAW_legacy: (Legacy) Oregon State University Tanguay Lab 120 Hour Post-fertilization zebrafish Assay for Jaw Malformation (AID 2283638).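 As to AC50: active means more embryos with jaw malformation than DMSO controls.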 The gist of the method: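 Static waterborne exposure of dechorionated wild-type (Tropical 5D) zebrafish from 6 to 120 hpf at 28C, 0.64% DMSO vehicle; 5uM trimethyltin chloride served as positive control. Jaw morphology recorded as binary at 120 hpf.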

Experiment [14] is described as follows: Tanguay_ZF_120hpf_OTIC_legacy: (Legacy) Oregon State University Tanguay Lab 120 Hour Post-fertilization zebrafish Assay for Otic Vesicle Malformation (AID 2283639). The gist of the method: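 Embryos from 5D wild-type adults exposed in plates; DMSO 0.64% v/v final. Sealed, light-protected, 28C, static to 120 hpf. Otic vesicle malformation recorded as binary endpoint; gain-of-signal fitted vs DMSO.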

The target of experiment [15] is Cellular tumor antigen p53 (Homo sapiens) (UniProt P04637). Kind of experiment: TOX21_p53_BLA_p2_ratio: Tox21 HCT-116 p53 Agonism Beta-lactamase Assay, Ratio, Phase 2 (AID 2283592). The gist of the method:
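An inducible beta-lactamase reporter in HCT116 cells signals p53 pathway activation. After 16 h chemical exposure at 37C, cells load CCF4-AM substrate for 2 h at room temperature; activity is the cleaved/uncleaved emission ratio relative to DMSO.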

Experiment [16] in a line: TOX21_p53_BLA_p4_viability: Viability Assessment in the Tox21 HCT-116 p53 Agonism Beta-lactamase Assay, Phase 4 (AID 2283597).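 Also: hits lower the luminescence signal meaning cytotoxicity.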 The method, boiled down: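 Compound exposure of HCT116 cells lasts 16 h at 37C, 5% CO2, with DMSO stocks diluted 217-fold. Cellular ATP is then quantified by CellTiter-Glo luminescence after 30 min at room temperature.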
The target in experiment [17] is Cellular tumor antigen p53 (Homo sapiens) (UniProt P04637). Kind of experiment: TOX21_p53_BLA_p5_ratio: Tox21 HCT-116 p53 Agonism Beta-lactamase Assay, Ratio, Phase 5 (AID 2283599). The method, boiled down:
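Beta-lactamase reporter ratio (blue 460 nm over green 530 nm, 405 nm excitation) after 2 h CCF4-AM loading, in HCT-116 cells exposed 16 h at 37 C to compounds pinned at 217-fold dilution. Increases relative to DMSO baseline scored.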

Experiment [18] in a line: Tanguay_ZF_120hpf_YSE_legacy: (Legacy) Oregon State University Tanguay Lab 120 Hour Post-fertilization zebrafish Assay for Yolk Sac Edema (AID 2283634).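 As to AC50: actives raise the incidence of yolk sac edema above the DMSO baseline.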 The gist of the method:
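Readout: presence or absence of yolk sac edema at 120 hpf, fitted upward against DMSO controls. Exposure ran statically from 6 hpf in dechorionated embryos kept at 28C.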

Experiment [19] in a line: Tanguay_ZF_120hpf_AXIS_legacy: (Legacy) Oregon State University Tanguay Lab 120 Hour Post-fertilization zebrafish Assay for Body Axis Malformation (AID 2283635). The gist of the method:
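Static 6–120 hpf chemical exposure of dechorionated wild-type 5D zebrafish, one per well at 28C; morphology endpoint scored binary at 120 hpf relative to DMSO control.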

For orientation: AC50 means the concentration at which the activity in the assay is half-maximal. With `CS(=O)(=O)c1ccc([C@@H](C[C@H]2CCC(=O)C2)C(=O)Nc2cnccn2)cc1Cl`, the outcome in [1], in experiment [2], in [4], in experiment [5], in experiment [6] and in experiment [7] was inactive. The outcome in experiment [8], in [9], in experiment [10], in experiment [11], in [12] and in [13] was inactive. The call in experiment [14] was inactive. Also, in [3], the AC50 is 1.33 µM (active).

In the case of `CCC(C)N(C)C(=O)c1cc2ccccc2c(-c2ccccc2Cl)n1` (stereo not drawn), the AC50 in [1] is 2.1 µM (active); in [18], 20.4 µM (active). For the same molecule, the molecule was called inactive in experiment [2], in experiment [3], in [4], in experiment [5], in [6] and in [15]. Also, the molecule was called inactive in [7], in experiment [8], in [16], in experiment [17], in experiment [9] and in experiment [10]. The molecule was classed as inactive in [11], in experiment [12], in [13] and in experiment [14].

Consider `CCCCC(CC)CO` (stereo not drawn), for which the outcome in [1], in [2], in experiment [3], in experiment [4], in experiment [5] and in experiment [15] was inactive. In addition, the molecule was classed as inactive in experiment [7], in [8], in experiment [17], in experiment [9], in experiment [10] and in experiment [11]. Moreover, the outcome in experiment [12], in experiment [13] and in [14] was inactive.

Consider `CC(=O)OC1CC(C)OC(C)O1` (stereo not drawn), for which the result in [1], in experiment [2], in [3], in [4], in [5] and in experiment [10] was inactive. For the same molecule, the molecule was classed as inactive in [19], in experiment [11], in [12] and in experiment [13].

Turning to `CC(C)(C)c1ccccc1`, the call in experiment [1], in [2], in [3], in experiment [4], in experiment [5] and in experiment [7] was inactive. The result in experiment [8], in [16], in [17], in [9], in experiment [19] and in experiment [11] was inactive. For the same molecule, in [14], the molecule was classed as inactive. Further, the AC50 in experiment [10] is 13.1 µM (active); in experiment [12], 5.01 µM (active); in experiment [13], 4.3 µM (active).

Turning to `Cc1ccc(-c2cc(C(F)(F)F)nn2-c2ccc(S(N)(=O)=O)cc2)cc1`, the AC50 in experiment [1] was 86.3 µM (active); in [2], 71.6 µM (active); in experiment [3] it was 50 µM (active); in [4], 74.4 µM (active); in [5] it was 149 µM (active). For the same molecule, the molecule was classed as inactive in [10], in experiment [18], in experiment [11], in [12] and in experiment [13].

For the molecule `CCCCCCCCCCCCCCCCO`, the molecule was called inactive in [1], in experiment [2], in experiment [3], in experiment [4], in [5] and in experiment [10]. Besides, the call in experiment [11], in [12], in experiment [13] and in experiment [14] was inactive.
